Experimental data: PubChem BioAssay (NCI)
“And” between values parts separate entries of the source, which are not always exact repeats. Equal entries are not always repeated. About 83,000 compounds went through this panel and 20% of them were active in at least one assay; those are over-represented in the sample as a whole.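 How to read the values: 0–100, growth inhibition (40 = 60% inhibited); 0, no net growth; -100 to 0, cell death (-40 = 40% of starting cells died; -100 = all dead).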 The source made the active and inactive calls. Rule for the calls: active = growth percent below 10; inactive = the rest.

Test system: MDA-MB-468 breast
Test: NCI-60 one-dose screen, 48 h (100 = growth as untreated, 0 = no growth, -100 = all killed)
Details: 10 µM unless noted

Structure (SMILES)	growth
Cc1ncc(C#N)c(N)n1	89.3% (inactive)
Nc1ccccc1-c1n[nH]c(=O)[nH]c1=O	135% (inactive)
COC(=O)CNC(=O)C(=O)c1c(O)c(O)c(C(C)C)c2cc(C)c(-c3c(C)cc4c(C(C)C)c(O)c(O)c(C(=O)C(=O)NCC(=O)OC)c4c3O)c(O)c12	15.8% (inactive)
C[C@@H](c1ccc2c(c1)[nH]c1ccc(Cl)cc12)c1nc2ccc(Cl)cc2[nH]1	-37.4% (active)
Cn1cc(-c2ccc3ncc(-c4ccc(CC(=O)Nc5cc(C(C)(C)C)no5)cc4)nc3c2)cn1	48.9% (inactive)
COc1ccc([C@H]2[C@@H](F)C(=O)N2c2cc(OC)c(OC)c(OC)c2)cc1F	23% (inactive)
O=C1NC(=S)S/C1=C\N1N=C(c2ccc(Cl)cc2)CC1c1ccc(F)cc1 (stereo not given)	92.3% (inactive)
COc1ccc(-c2cc(C(=O)N3N=C(c4ccc(N)cc4)CC3c3ccc(Cl)cc3)c3ccccc3n2)cc1 (stereo not given)	18.4% (inactive)
CNCCCn1c2c(c3ccc(F)cc3c1=O)C(=O)c1cc(OC)cnc1-2	-47.6% (active)
CC1(c2ccccc2)CO1 (stereo not given)	110% (inactive)
N#CC1=C(N2CCOCC2)NC2c3ccccc3Sc3ccccc3N2C1=N (stereo not given)	99.9% (inactive)
CSc1nc2sc3c(c2c(=O)n1-c1ccc([N+](=O)[O-])cc1)CCCCC3	83% (inactive)
O=C1/C(=C/c2ccc(OCc3ccccc3)cc2)Oc2cc(OCCN3CCCCC3)ccc21	48.3% (inactive)
Cc1ccc(N)cc1CN1C(=O)c2ccccc2C1=O	107% (inactive)
Cc1cc(O[C@@H]2O[C@@H](C)[C@H](O)[C@@H](O)[C@H]2O)c2c3c(c(O[C@@H]4O[C@@H](C)[C@H](O)[C@@H](O)[C@H]4O)cc2c1)C(=O)c1c(O)cccc1C3=O	67.5% (inactive)
Cc1ccc2c(c1)O/C(=C\c1ccc([N+](=O)[O-])o1)C2=O	23.3% (inactive)
CCc1ccccc1-n1c(-c2ccc(Cl)cc2)cc(-c2ccc(OC)cc2)c(C#N)c1=O	104% (inactive)
NC(=O)CCC(C(=O)O)N1C(=O)c2ccc(O)cc2C1=O (stereo not given)	109% (inactive)
O=c1c(CNc2ccc(S(=O)(=O)Nc3nccs3)cc2)coc2ccccc12	92.9% (inactive)
CN1CCN(CCCOc2ccc3nc(Nc4ccc(Cl)c(C(F)(F)F)c4)ccc3c2)CC1	69.5% (inactive)

Structure (SMILES)	growth
N#C/C(=C\c1ccc(Br)cc1)n1nnc2c(F)cccc21	-10.8% (active)
NC(N)=N/N=C\c1cccc(OCc2ccccc2)c1	19.1% (inactive)
CCCCCCCC/C=C/CCCCCCCC1=NC(C)(C)CN1c1ccccc1	85.7% (inactive)
CN(C)CCCCNc1ccc(NCCCCN(C)C)c2c1C(=O)c1c(O)ccc(O)c1C2=O	96.8% (inactive)
S=c1[nH]nc2sc3ccccc3n12	122% (inactive)
CCN(CC)CCOc1ccc(Cl)c(C)c1	103% (inactive)
Clc1ccc(Nc2nnc(COc3ccccc3)c3ccccc23)cc1	-16.9% (active)
CCCCCCCCCCCCSC(=NC)NC	-9.65% (active) and 32.3% (inactive)
c1ccc2c(Cc3csc4ccccc34)csc2c1	74% (inactive)
Nc1n[nH]c2cccc(C#Cc3cccc(NC(=O)c4ccc(N5CCOCC5)c(C(F)(F)F)c4)c3)c12	21.8% (inactive)
CCN(C(=O)N1CCN(c2cc3c(cc2F)c(=O)c(C(=O)O)cn3C2CC2)CC1)c1nc(-c2ccccc2)cs1	13% (inactive)
Cc1ccc(NCCNCC(O)CO)c2c(=O)c3ccccc3sc12 (stereo not given)	-46.4% (active)
COc1ccc(/C=C2\CS(=O)(=O)C/C(=C\c3ccc(OC)cc3)C2=O)cc1	-85.3% (active)
O=Cc1ccc(O)c2ncccc12	27.4% (inactive)
COc1ccc(OC)c2c1C(=O)CC2C (stereo not given)	99.6% (inactive)
Cc1cc(C(=O)Nc2ncnc3nc[nH]c23)no1	96.4% (inactive)
CCCCCCCCOC(=O)CC[C@@H](C)[C@H]1CC[C@H]2[C@@H]3[C@H](OC(=O)CCN)C[C@@H]4C[C@H](OC(=O)CCN)CC[C@]4(C)[C@H]3C[C@H](OC(=O)CCN)[C@]12C	3.95% (active)
COc1ccc(OC2=CC(=O)c3ccc(C)nc3C2=O)cc1	86.2% (inactive)
COc1ccc(C/C(C)=C(/c2ccc(OCCN3CCCC3)cc2)c2ccc(OC(=O)NCc3ccccc3)cc2)cc1	78.9% (inactive)
O=C(Cn1cc(-c2ccccc2)nn1)Nc1nc(-c2ccc(Cl)cc2)cs1	92.6% (inactive)
